Assay outcomes as filed in PubChem.
The full list was thinned out, with hits kept by preference.
Vaccinia stage = Vaccinia orthopox stage-specific inhibition; Vaccinia-infected cells, mCherry/Venus stage reporter fluorescence; hits give low values; activity change (mCherry), % (test concentration not listed); actives 0.01% (n = 89,000); in the data active = activity change below about -37%, passing the limit was not always enough; tested in A549 cells
The depositor's hits bear a star.

SMILES | Vaccinia stage
O=C(C1CCC1)N1CCCCN2[C@H](C1)[C@H](c1ccc(C#CC3(O)CCCC3)cc1)[C@@H]2CO | 21
CN(C)C(=O)c1ccc(-c2ccc3c(c2)[C@H]2[C@H](CCN2Cc2ccc4c(c2)OCO4)[C@H](CO)N3)cc1 | -27
C[C@@H]1CN([C@@H](C)CO)C(=O)c2cc(C3=CCCC3)cnc2O[C@@H]1CN(C)C(=O)CN(C)C | 33
C[C@H](O)C#Cc1cnc2c(c1)C(=O)N([C@@H](C)CO)C[C@H](C)[C@@H](CN(C)Cc1cccc(C(=O)O)c1)O2 | 15
C[C@@H]1CN([C@H](C)CO)C(=O)Cc2cc(NC(=O)NC3CCCCC3)ccc2O[C@@H]1CN(C)CC1CC1 | 8
C[C@H](CO)N1C[C@H](C)[C@@H](CN(C)C(=O)C2CC2)Oc2cc(-c3ccc(C#N)cc3)ccc2S1(=O)=O | 4
CO[C@H]1CN(C)C(=O)c2cc(NC(=O)C3CCOCC3)ccc2OC[C@H](C)N(C)C[C@H]1C | 3
Cc1ccc(S(=O)(=O)N(C)C[C@@H]2Oc3ncc(C#CCC(C)C)cc3C(=O)N([C@@H](C)CO)C[C@H]2C)cc1 | -33
CCCC(=O)Nc1ccc2c(c1)C(=O)N(C)[C@@H]1CC[C@H](CC(=O)NCc3ccccc3)O[C@H]1CO2 | 11
C[C@@H]1CN([C@H](C)CO)C(=O)Cc2cc(NC(=O)Nc3ccc4c(c3)OCO4)ccc2O[C@@H]1CN(C)CC1CCCCC1 | -28
CN(C)C(=O)c1ccc(-c2cccc(-c3nc(C(=O)NC4CCCC4)cc4c3[C@H](CCO)N([S@@](=O)C(C)(C)C)C4)c2)cc1 | -36*
CC(=O)N(C)C[C@H]1Oc2cc(/C=C/c3ccccc3)ccc2S(=O)(=O)N([C@@H](C)CO)C[C@H]1C | -2
COc1ccc(NC(=O)N[C@H]2CC[C@@H](CC(=O)NC3CCC3)O[C@H]2CO)cc1 | 2
CCC(=O)NC[C@H]1[C@@H](c2ccc(C3=CCCCC3)cc2)[C@@H](CO)N1C(=O)C1CC1 | -3
CO[C@H]1CN(C)C(=O)c2ccc(NC(=O)C3CC3)cc2OC[C@@H](C)N(C(=O)c2ccccc2)C[C@H]1C | -2
CCS(=O)(=O)Nc1ccc2c(c1)C(=O)N(C)[C@@H]1CC[C@H](CC(=O)N3CCOCC3)O[C@H]1CO2 | 3
COC(=O)[C@@H]1[C@@H](CO)[C@@H]2Cn3c(ccc(C4=CCCCC4)c3=O)[C@H]1N2C(=O)NC(C)C | -5
CNC(=O)C[C@@H]1CC[C@H]2[C@H](COc3ccc(NC(=O)Nc4ccc(Cl)cc4)cc3C(=O)N2C)O1 | -1
CC=Cc1ccc2n(c1=O)C[C@@H]1[C@@H](CO)[C@H](C(=O)N(C)C)[C@H]2N1C(=O)c1ccccc1 (mixture of isomers) | 3
CCNC(=O)C[C@@H]1C=C[C@@H](NC(=O)NC2CCCCC2)[C@@H](CO)O1 | 10
O=C(C1CCCC1)N1CC2(C1)[C@H](c1ccccc1)[C@H](CO)N2C(=O)c1cccnc1 | 16
OC[C@@H]1Nc2ccc(-c3ccccc3)cc2[C@H]2[C@@H]1CCN2Cc1ccc(F)cc1 | -27
CC(=O)N1[C@@H]2Cn3c(ccc(C4=CCCCC4)c3=O)[C@H]1[C@@H](C(=O)N[C@@H](C)c1ccccc1)[C@@H]2CO | -4
COc1ccc(NC(=O)Nc2ccc3c(c2)C(=O)N([C@@H](C)CO)C[C@@H](C)[C@H](CN(C)C(=O)Nc2ccccc2)OCCCC[C@@H](C)O3)cc1 | -7
O=C(C[C@H]1CC[C@@H]2[C@H](COC[C@@H](O)CN2S(=O)(=O)c2ccccc2)O1)NCCN1CCCC1 | 12
SMILES | Vaccinia stage
CCC(=O)N(C)C[C@@H]1Oc2cc(-c3cccc(OC)c3)ccc2S(=O)(=O)N([C@H](C)CO)C[C@@H]1C | 12
O=C(c1cccc(F)c1)N1CC(=O)N2[C@@H](CO)[C@H](c3ccc(-c4ccccc4F)cc3)[C@@H]2C1 | 21
Cc1ccc(S(=O)(=O)Nc2ccc3c(c2)CC(=O)N([C@H](C)CO)C[C@H](C)[C@H](CN(C)C(=O)NC2CCCCC2)O3)cc1 | -2
CO[C@@H]1CN(C)C(=O)c2ccc(NC(=O)c3ccc(F)cc3)cc2OC[C@H](C)N(C(=O)c2ccc(F)cc2)C[C@H]1C | -3
COc1ccc2c3c(n(C)c2c1)[C@@H](CO)N(C(=O)CN(C)C)CC31CCN(C(=O)NC(C)C)CC1 | 11
Cc1ccc(S(=O)(=O)N(C)C[C@@H]2Oc3cc(C#Cc4ccccc4)ccc3S(=O)(=O)N([C@@H](C)CO)C[C@@H]2C)cc1 | 10
CNC[C@@H]1Oc2ncc(C#CC3CCCC3)cc2C(=O)N([C@@H](C)CO)C[C@@H]1C | -7
CCCNC(=O)c1cc2c(c(-c3cccc(-c4cccc(F)c4)c3)n1)[C@H](CCO)N([S@@](=O)C(C)(C)C)C2 | -46*
CO[C@@H]1CN(C)C(=O)c2ccc(NC(=O)c3ccc(F)cc3)cc2OC[C@@H](C)N(C(=O)c2ccc(F)cc2)C[C@@H]1C | -5
CNC[C@H]1Oc2cc(-c3cncnc3)ccc2S(=O)(=O)N([C@@H](C)CO)C[C@@H]1C | 0
CCCNC(=O)N1C[C@H](C)[C@@H](OC)CN(C)C(=O)c2ccc(NC(C)=O)cc2OC[C@H]1C | 0
CN(C)C(=O)C[C@@H]1CC[C@@H]2[C@H](COC[C@@H](O)CN2Cc2nccs2)O1 | 9
C[C@@H]1CN([C@H](C)CO)C(=O)Cc2cc(NC(=O)C3CCCCC3)ccc2O[C@H]1CN(C)S(=O)(=O)c1cn(C)cn1 | 14
C[C@H](CO)N1C[C@H](C)[C@H](CN(C)Cc2ccc(C(F)(F)F)cc2)Oc2ccc(NS(C)(=O)=O)cc2CC1=O | -2
CCCNC(=O)N(C)C[C@H]1Oc2cc(Br)ccc2S(=O)(=O)N([C@@H](C)CO)C[C@H]1C | 12
C[C@@H]1CN([C@@H](C)CO)S(=O)(=O)c2ccc(-c3ccccc3)cc2O[C@H]1CN(C)C(=O)CC1CC1 | -17
CCC(=O)Nc1ccc2c(c1)C(=O)N(C)[C@@H]1CC[C@H](CC(=O)N[C@H](C)c3ccccc3)O[C@@H]1CO2 | -1
OC[C@@H]1Nc2ccc(-c3cccc(F)c3)cc2[C@@H]2[C@H]1CCN2Cc1ccc(F)cc1 | -18
C[C@H]1CN([C@@H](C)CO)C(=O)c2cc(NC(=O)Cc3cn(C)c4ccccc34)ccc2O[C@H]1CN(C)CC1CC1 | -19
O=C(N[C@@H]1CC[C@@H](CCNS(=O)(=O)c2ccc(Cl)cc2)O[C@@H]1CO)c1cnccn1 | 3
COc1ccc(S(=O)(=O)N(C)C[C@@H]2Oc3c(NC(=O)c4cnccn4)cccc3C(=O)N([C@@H](C)CO)C[C@@H]2C)cc1 | -2
C[C@H](CO)N1C[C@H](C)[C@H](CN(C)C(=O)Nc2ccc(F)cc2)Oc2ccc(NC(=O)C3CCCCC3)cc2C1=O | 7
CCS(=O)(=O)N1CC2(CN(Cc3ccccc3F)[C@@H](CO)c3[nH]c4cc(OC)ccc4c32)C1 | 21
CCC(=O)Nc1ccc2c(c1)OC[C@H](C)N(C(=O)CN1CCOCC1)C[C@@H](C)[C@H](OC)CN(C)C2=O | -7
O=C(NCc1ccccc1)[C@@H]1[C@@H](CO)[C@@H]2Cn3c(cccc3=O)[C@H]1N2Cc1ccccn1 | 0
CO[C@@H]1CN(C)C(=O)c2cc(NC(C)=O)ccc2OC[C@@H](C)N(C(=O)CN(C)C)C[C@H]1C | 6
CNC[C@H]1Oc2cc(-c3cccc(C(=O)N(C)C)c3)ccc2S(=O)(=O)N([C@H](C)CO)C[C@@H]1C | 2
